In the library only some 3.5% were active in any assay of this set; here they are far more common.
MITF primary = inhibitors of human MITF; actives 0.91% (n = 650,000); AlphaScreen MITF homodimerization, bead proximity signal; O75030; inhibition, % at 2.6 µM; in the data active = inhibition above about 50%;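 also: 0% = vehicle wells with protein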
TEAD-YAP inh = TEAD-YAP interaction inhibition; HEK-TIYL cells, TEAD-Gal4/YAP UAS-luciferase luminescence; inhibition, % at 9.12 µM; actives 1.4% (n = 640,000); AID 1259422; in the data active = inhibition above about 32%;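 also: 0% = median of test compound wells and 100% = reference inhibitor wells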
GPR151 ag = human GPR151 activation; Q8TDV0; PathHunter beta-arrestin GPR151 cells, luminescence; activation, % at 11.2 µM; actives 1% (n = 650,000); in the data active = activation above about 4.9%;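 also: 0% = median of compound wells and 100% = cells with positive control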
FBW7 act = activators of human E3 ligase FBW7; normalized activity (activation), % at 26.1 µM; AlphaScreen FBW7–phospho-cyclin E peptide binding, activator screen; actives 0.13% (n = 650,000); in the data active = normalized activity above about 1.9%;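 also: purified mutant Fbw7 with reduced substrate affinity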
GPR151 confirm = human GPR151 activation, confirmation screen; AID 1508609; GPR151 PathHunter beta-arrestin cells, luminescence, 90 min; % of EA-reagent control over plate median; 6,700 tested, under 10 active; shares compounds with GPR151 ag; activation, % at 11.2 µM;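 active = mean percent activation across replicates above the confirmation screen cutoff of 4.91%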
GPR119 ag = activates human GPR119 in a GPR151 counter-screen; shares compounds with GPR151 ag; GPR119 PathHunter beta-arrestin cells, luminescence, 90 min; 0 = compound-well median, 100 = enzyme-acceptor control; activation, % at 11.2 µM; actives 0.3% (n = 6,700); AID 1508611;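 active = mean percent activation in the counterscreen above 29.09%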;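 also: counterscreen on off-target GPR119 to flag nonselective hits from the GPR151 activator screen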
Target sequence (Q8TDV5 whole entry, looked up): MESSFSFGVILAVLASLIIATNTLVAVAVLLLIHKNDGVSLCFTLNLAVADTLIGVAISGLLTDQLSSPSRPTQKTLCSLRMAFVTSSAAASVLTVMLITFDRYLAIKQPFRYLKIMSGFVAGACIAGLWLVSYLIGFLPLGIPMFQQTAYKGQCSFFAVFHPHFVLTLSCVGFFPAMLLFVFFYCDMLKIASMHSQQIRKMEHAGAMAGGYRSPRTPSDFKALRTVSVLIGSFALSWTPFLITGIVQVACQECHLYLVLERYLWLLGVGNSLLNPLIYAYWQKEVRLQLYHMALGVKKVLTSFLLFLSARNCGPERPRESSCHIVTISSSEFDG
* hit, by the source's call; x = no result given; ! = not confirmed by another sample.

SMILES | MITF primary | TEAD-YAP inh | GPR151 ag | FBW7 act | GPR151 confirm | GPR119 ag
Cc1c(Cl)cccc1NC(=O)CN1CCC(NC(=O)C2CCCCC2)CC1 | -4 | -9 | 8.4* | 0 | 1 | 14
Nc1cc(=O)[nH]c(SCC(=O)N2CCN(C(c3ccccc3)c3ccccc3)CC2)n1 | -5 | 4 | 9.4* | 0 | -1 | -9
COc1cc(Cl)cc(CN2CCN(C3CCN(C(C)C)CC3)C(CCO)C2)c1OC (centres undefined) | -12 | -5 | 0 | 0 | x | x
O=C(CNC(=S)N(Cc1ccccc1)Cc1cccs1)NCc1ccccc1 | 16 | 3 | 0 | 1 | x | x
Cc1[nH]c2ccccc2c1SCCNC(=O)c1ccc(N2C(=O)CCC2=O)cc1 | -2 | 7 | 6.2* | 0 | -1 | 2
Cc1ccn2c(C(=O)Nc3ccc(Cl)cc3)c(C)nc2c1 | 15 | -7 | 5.5* | 0 | 1 | 3
Cc1cc2oc(C(=O)Nc3cccnc3)c(C)c2cc1C | 7 | -29 | 0 | 0 | x | x
COc1ccc(Nc2nc(Cl)c(C(F)(F)F)c(Cl)c2Cl)cc1 | 13 | -2 | 2 | 0 | x | x
Cn1nc(CN)c2ccccc2c1=O | 0 | 11 | -3 | 0 | x | x
C/C(=N\NC(=O)CCc1ccccc1)c1ccc(Br)cc1 | 1 | 1 | 5.9* | 0 | 1 | 6
CN(C)S(=O)(=O)c1ccc(C(=O)OCc2nc3ccccc3s2)cc1 | -2 | -5 | 6.9* | 0 | 0 | 9
Cc1ccc(N2C(=O)C3CCCCC3C2=O)cc1F (centres undefined) | 14 | 12 | 8.1* | 0 | 0 | 2
COC(=O)c1ccc(/C=N/Nc2ccccc2[N+](=O)[O-])cc1 | -2 | -29 | 4.9* | 0 | 0 | -7
COc1ccc(C(=O)Nn2c(C3CC3)nc3cc(OC)c(OC)cc3c2=O)c(OC)c1 | 2 | 1 | 5.9* | 0 | 0 | -2
CCCC1=NN(S(=O)(=O)c2ccc(C)cc2)C(O)(C(F)(F)F)C1 (centres undefined) | 14 | -3 | 5.5* | 0 | 0 | -2
COc1cccc(C2=CC(c3c(F)cccc3Cl)n3ncnc3N2)c1 (centres undefined) | 1 | 0 | -2 | 0 | x | x
Cc1nonc1NC(=O)CSc1nc(Cc2ccccc2)nc2ccccc12 | -8 | 0 | 10* | 0 | 0 | 3
COc1ccc(CCNc2cc(C)nc(Nc3ccc(-n4ccnc4)cc3)n2)cc1 | 20 | 77* | 5.3* | 0 | 3 | 54*
CCCC1(C2CCN(C(=O)c3ccoc3C)CC2)NC(=O)N(CCc2ccccn2)C1=O (centres undefined) | 3 | 5 | 0 | 0 | x | x
CCCCn1c(=S)[nH]c2cc3ccccc3cc2c1=O | 12 | 15 | 0 | 0 | x | x
CCN1C(=O)Cc2ccccc21 | -1 | 5 | 6.7* | 0 | -1 | -13
CC1=C2C(=NCCN1)C(=O)N(c1ccccc1)C2c1cccs1 (centres undefined) | -1 | -7 | 4 | 0 | x | x
COC(=O)c1ccc(C(=O)Nc2nc3c(s2)CCCC3)cc1 | -10 | -77 | -4 | 0 | x | x
Cc1noc(C)c1COC(=O)c1ccccc1I | -3 | 2 | 0 | 0 | x | x
O=C(NC1CCCCC1)c1cccc(N2CCCC2=O)c1 | 3 | 14 | 0 | 0 | x | x
SMILES | MITF primary | TEAD-YAP inh | GPR151 ag | FBW7 act | GPR151 confirm | GPR119 ag
C/C(CC(=O)Nc1cc([N+](=O)[O-])ccc1C)=N\NC(=O)C(=O)NCCO | -4 | -8 | 8.3* | 0 | 0 | 9
COc1ccc(CN2CCCCCC2)cc1 | 2 | 5 | 0 | 0 | x | x
O=C1CCC(C(=O)NCc2nnc3n2CCN(Cc2ccccc2C(F)(F)F)CC3)N1 (centres undefined) | 1 | -3 | 9.8* | 0 | 0 | -4
CCC(CC)NC(=O)c1ccc(C)c([N+](=O)[O-])c1 | 1 | -1 | 5.2* | 0 | 1 | 0
COc1ccccc1C1NC(=S)NC(C)=C1C(=O)c1ccccc1 (centres undefined) | 9 | 3 | 2 | 0 | x | x
CCOC(=O)c1c(-c2ccc(C)o2)csc1NC(=O)c1cccs1 | 11 | 2 | 8.2* | 0 | -1 | 2
COc1ccc(OC)c(C(=O)CC2(O)C(=O)Nc3ccc(Br)cc32)c1 (centres undefined) | -3 | -17 | 5.8* | 0 | 0 | -5
CCOC(=O)c1cnc(SCC(=O)c2ccc([N+](=O)[O-])cc2)nc1N | 10 | 2 | 0 | 0 | x | x
O=[N+]([O-])c1ccc(CN2CCCCCC2)s1 | 4 | 9 | -1 | 0 | x | x
CCc1cc(C(=O)NCc2c(C)ncc3c2CCN(C(=O)CN2CCCC2)C3)no1 | 13 | -5 | 2 | 0 | x | x
O=C(CSc1nc(-c2ccc(Cl)cc2Cl)cs1)N1CCOCC1 | 19 | -35 | 2 | 1 | x | x
CCOC(=O)c1cc(N2C(=O)C3C4C=CC(CC4)C3C2=O)ccc1Cl (centres undefined) | 4 | 8 | 10* | 0 | 0 | 7
CCc1c(C)nc(SCCc2ccccc2)[nH]c1=O | 4 | -9 | 5.4* | 0 | -1 | -12
CC(C)(C)OC(=O)NNC(=O)/C=C/c1cc(Br)ccc1F | 2 | 3 | 5.2* | 0 | 2 | 8
COC(=O)c1ccc(C2C3=C(CC(C)(C)CC3=O)N(c3cccc(C(F)(F)F)c3)C3=C2C(=O)CC(C)(C)C3)cc1 | 2 | 8 | 6.8* | 0 | 1 | -4
COc1cc2nc(Nc3ccccc3)nc(Nc3ccc(N4CCOCC4)cc3)c2cc1OC | 21 | 0 | 8.2* | 0 | 0 | 4
O=C(COc1ccccc1)Oc1ccc2nc(N3CCCC3)sc2c1 | 7 | -41 | 9.1* | 0 | -4 | -27
Cc1cc(C)c(C(N)=O)c(SCC(=O)Nc2nccs2)n1 | 2 | -3 | 0 | 0 | x | x
COc1ccc(C(O)C(C)c2nc3ccccc3n2C)cc1 (centres undefined) | -6 | 5 | 6.3* | 0 | 0 | 2
CCOP(=O)(OCC)c1nc(-c2cccc3ccccc23)oc1NCc1ccco1 | -2 | -8 | 5.3* | 0 | 0 | -13
COc1cc([N+](=O)[O-])ccc1NC(=S)N1CCN(c2ccc(C(C)=O)cc2)CC1 | -6 | 0 | 7.3* | 0 | 0 | -7
Nn1c(O)c(C2=c3cc(F)ccc3=NC2=O)sc1=S | 3 | 8 | 6.0* | 0 | 0 | -11
O=C(NC1CCCC1)C1CCC(=O)N1C1CCCCC1 (centres undefined) | 4 | 4 | 4 | 0 | x | x
O=C(CN(c1cccc(C(F)(F)F)c1)S(=O)(=O)c1ccccc1)Nc1ccccc1 | 9 | 4 | 2 | 0 | x | x

From PubChem
